Measurements as given in PubChem BioAssay AID1159580 (chemical genetic matrix, 2015).
Several values for one entry are separate records, joined by “and”; a condition that tells them apart may be missing. Equal entries are not always repeated. Among all 5,500 compounds or so, about 2,000 (36%) were called active. Inconclusive results (about 18%) are left out. Rule as the data show it: active = normalized growth mostly below about 0.91 (no sharp cut-off); inconclusive = no clear call, values can overlap the other calls; inactive = mostly above about 0.92. The list shows a part of the results.

Assay: chemical genetic growth profiling, strain panel (AID 1159580);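 also: tested at 20 µM; growth read once vehicle control cultures reached saturation at 30 °C; 1 = growth at the plate median or of vehicle wells; lower values mean less growth of the strain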
Details: S. cerevisiae deletion strains, growth OD

Measured: normalized growth

O=C1c2ccccc2C(=O)c2ccccc21
inactive: locus YAL013W, strain DEP1, active compounds read low 1 | locus YAL021C, strain ccr4, active compounds read low 0.97 | locus YAL026C, strain drs2, active compounds read low 0.969 | locus YAL030W, strain snc1, active compounds read low 0.995 | locus YBL061C, strain skt5, active compounds read low 0.986 | locus YBR009C, strain hhf1, active compounds read low 0.96 | locus YBR021W, strain FUR4, active compounds read low 1.15 | locus YBR023C, strain chs3, active compounds read low 0.982 | locus YBR171W, strain sec66, active compounds read low 0.978 | locus YBR229C, strain ROT2, active compounds read low 0.999 | locus YBR231C, strain swc5, active compounds read low 0.963 | locus YBR279W, strain paf1, active compounds read low 0.975 | locus YCL011C, strain gbp2, active compounds read low 0.989 | locus YCL016C, strain dcc1, active compounds read low 0.957 | locus YCL029C, strain bik1, active compounds read low 0.994 | locus YCL069W, strain vba3, active compounds read low 0.998 | locus YCR088W, strain abp1, active compounds read low 1.01 | locus YDL005C, strain med2, active compounds read low 0.999 | locus YDL035C, strain GPR1, active compounds read low 0.949 | locus YDL040C, strain nat1, active compounds read low 0.988 | locus YDL074C, strain BRE1, active compounds read low 0.91 | locus YDL101C, strain DUN1, active compounds read low 0.985 | locus YDL134C, strain PPH21, active compounds read low 0.995 | locus YDL185W, strain tfp1, active compounds read low 0.981 | locus YDL192W, strain arf1, active compounds read low 0.99 | locus YDR001C, strain nth1, active compounds read low 0.993 | locus YDR069C, strain doa4, active compounds read low 0.984 | locus YDR101C, strain arx1, active compounds read low 0.989 | locus YDR137W, strain rgp1, active compounds read low 0.947 | locus YDR150W, strain NUM1, active compounds read low 0.969 | locus YDR159W, strain sac3, active compounds read low 1.01 | locus YDR162C, strain NBP2, active compounds read low 0.921 | locus YDR297W, strain sur2, active compounds read low 0.993 | locus YDR318W, strain mcm21, active compounds read low 0.975 | locus YDR334W, strain swr1, active compounds read low 0.974 | locus YDR335W, strain msn5, active compounds read low 0.966 | locus YDR388W, active compounds read low 1 | locus YDR392W, strain spt3, active compounds read low 0.842 | locus YDR502C, strain sam2, active compounds read low 0.991 | locus YEL003W, strain gim4, active compounds read low 0.981 | locus YEL037C, strain rad23, active compounds read low 0.982 | locus YEL061C, strain CIN8 (second series), active compounds read low 0.991 | locus YEL061C, strain CIN8, active compounds read low 1.01 | locus YER015W, strain faa2, active compounds read low 0.957 | locus YER016W, strain bim1, active compounds read low 0.992 | locus YER110C, active compounds read low 0.986 | locus YER111C, strain swi4, active compounds read low 1 | locus YER155C, strain BEM2 (second series), active compounds read low 0.968 | locus YER155C, strain BEM2, active compounds read low 1.02 | locus YER167W, strain BCK2, active compounds read low 0.976 | locus YFR010W, strain ubp6, active compounds read low 0.982 | locus YGL078C, strain dbp3, active compounds read low 0.978 | locus YGL086W, strain mad1, active compounds read low 0.967 | locus YGL167C, strain pmr1, active compounds read low 0.963 | locus YGL173C, strain kem1, active compounds read low 0.997 | locus YGL227W, strain vid30, active compounds read low 1 | locus YGL240W, strain doc1, active compounds read low 1 | locus YGL248W, strain PDE1, active compounds read low 1.01 | locus YGL253W, strain hxk2, active compounds read low 0.968 | locus YGR078C, strain PAC10, active compounds read low 0.963 | locus YGR135W, strain pre9, active compounds read low 0.994 | locus YGR229C, strain SMI1, active compounds read low 0.854 | locus YGR252W, strain gcn5, active compounds read low 1.01 | locus YHR013C, strain ard1, active compounds read low 0.974 | locus YHR027C, strain rpn1, active compounds read low 0.965 | locus YHR030C, strain SLT2, active compounds read low 1.01 and 1.02 | locus YHR079C, strain IRE1 (second series), active compounds read low 0.994 | locus YHR079C, strain IRE1, active compounds read low 1.04 | locus YHR094C, strain hxt1, active compounds read low 0.98 | locus YHR129C, strain ARP1, active compounds read low 1 | locus YHR142W, strain chs7, active compounds read low 0.93 | locus YHR200W, strain rpn10, active compounds read low 0.988 | locus YIL066C, strain RNR3, active compounds read low 0.95 | locus YIL073C, strain SPO22, active compounds read low 0.832 | locus YIL125W, strain kgd1, active compounds read low 0.989 | locus YIR030C, strain dcg1, active compounds read low 0.998 | locus YJL092W, strain hpr5, active compounds read low 0.992 | locus YJL095W, strain BCK1 (second series), active compounds read low 1 | locus YJL095W, strain BCK1, active compounds read low 0.994 and 1.03 | locus YJL115W, strain asf1, active compounds read low 0.998 | locus YJL129C, strain trk1, active compounds read low 1.07 | locus YJL134W, strain LCB3, active compounds read low 0.988 | locus YJL154C, strain vps35, active compounds read low 1 | locus YJL164C, strain tpk1, active compounds read low 0.975 | locus YJL166W, strain qcr8, active compounds read low 1 | locus YJL168C, strain set2, active compounds read low 1 | locus YJL187C, strain SWE1 (second series), active compounds read low 0.982 | locus YJL187C, strain SWE1, active compounds read low 0.989 | locus YJR043C, strain POL32, active compounds read low 0.958 | locus YJR066W, strain TOR1, active compounds read low 0.982
active: locus YDR195W, strain ref2 1.24 [resistant]
